Laboratory results as given in PubChem BioAssay AID1159580 (chemical genetic matrix, 2015).
Where “and” joins values, the source holds several entries; their conditions need not be identical. Equal values may be shown once. In all, about 5,500 compounds went through this assay and about 2,000 (36%) were called active. Not shown: some 18% with an inconclusive outcome. Cut-off read from the data, not from the text of the source: active = normalized growth mostly below about 0.91 (no sharp cut-off); inconclusive = no clear call, values can overlap the other calls; inactive = mostly above about 0.92. The list shows a part of the results.

Test: chemical genetic growth profiling, strain panel (AID 1159580);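 note: tested at 20 µM; growth read once vehicle control cultures reached saturation at 30 °C; 1 = growth at the plate median or of vehicle wells; lower values mean less growth of the strain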
Details: S. cerevisiae deletion strains, growth OD

Measured: normalized growth

COc1ccc(Cc2nccc3cc(OC)c(OC)cc23)cc1OC
inactive: locus YAL021C, strain ccr4, active compounds read low 1.04 | locus YAL026C, strain drs2, active compounds read low 1 | locus YAL030W, strain snc1, active compounds read low 1 | locus YAL040C, strain CLN3, active compounds read low 0.983 | locus YBL061C, strain skt5, active compounds read low 1 | locus YBR009C, strain hhf1, active compounds read low 0.995 | locus YBR021W, strain FUR4, active compounds read low 1.01 | locus YBR023C, strain chs3, active compounds read low 1.01 | locus YBR171W, strain sec66, active compounds read low 1.01 | locus YBR229C, strain ROT2, active compounds read low 1.01 | locus YBR231C, strain swc5, active compounds read low 0.998 | locus YBR279W, strain paf1, active compounds read low 1.01 | locus YCL011C, strain gbp2, active compounds read low 1.01 | locus YCL016C, strain dcc1, active compounds read low 1.01 | locus YCL029C, strain bik1, active compounds read low 0.992 | locus YCL061C, strain MRC1 (second series), active compounds read low 1 | locus YCL061C, strain MRC1, active compounds read low 1 | locus YCL069W, strain vba3, active compounds read low 1 | locus YCR088W, strain abp1, active compounds read low 1.01 | locus YDL005C, strain med2, active compounds read low 0.994 | locus YDL035C, strain GPR1, active compounds read low 1.01 | locus YDL040C, strain nat1, active compounds read low 0.998 | locus YDL074C, strain BRE1, active compounds read low 1.02 | locus YDL101C, strain DUN1, active compounds read low 1.01 | locus YDL134C, strain PPH21, active compounds read low 1.01 | locus YDL185W, strain tfp1, active compounds read low 0.992 | locus YDL192W, strain arf1, active compounds read low 0.989 | locus YDR001C, strain nth1, active compounds read low 0.999 | locus YDR069C, strain doa4, active compounds read low 0.989 | locus YDR101C, strain arx1, active compounds read low 0.996 | locus YDR137W, strain rgp1, active compounds read low 1.03 | locus YDR150W, strain NUM1, active compounds read low 1.02 | locus YDR159W, strain sac3, active compounds read low 0.962 | locus YDR162C, strain NBP2, active compounds read low 1 | locus YDR195W, strain ref2 0.981 | locus YDR297W, strain sur2, active compounds read low 1 | locus YDR318W, strain mcm21, active compounds read low 0.976 | locus YDR334W, strain swr1, active compounds read low 1.01 | locus YDR335W, strain msn5, active compounds read low 0.999 | locus YDR363W, strain ESC2, active compounds read low 0.988 | locus YDR388W, active compounds read low 0.993 | locus YDR392W, strain spt3, active compounds read low 0.921 | locus YDR502C, strain sam2, active compounds read low 0.986 | locus YEL003W, strain gim4, active compounds read low 0.996 | locus YEL037C, strain rad23, active compounds read low 1 | locus YEL061C, strain CIN8 (second series), active compounds read low 1 | locus YEL061C, strain CIN8, active compounds read low 1.01 | locus YER002W, strain NOP16, active compounds read low 0.994 | locus YER015W, strain faa2, active compounds read low 1 | locus YER016W, strain bim1, active compounds read low 0.996 | locus YER110C, active compounds read low 0.988 | locus YER111C, strain swi4, active compounds read low 1.01 | locus YER155C, strain BEM2 (second series), active compounds read low 0.987 | locus YER155C, strain BEM2, active compounds read low 1.01 | locus YER167W, strain BCK2, active compounds read low 1.01 | locus YFR010W, strain ubp6, active compounds read low 0.998 | locus YGL078C, strain dbp3, active compounds read low 0.99 | locus YGL086W, strain mad1, active compounds read low 0.994 | locus YGL167C, strain pmr1, active compounds read low 0.998 | locus YGL173C, strain kem1, active compounds read low 0.999 | locus YGL227W, strain vid30, active compounds read low 1 | locus YGL240W, strain doc1, active compounds read low 0.967 | locus YGL248W, strain PDE1, active compounds read low 1.01 | locus YGL253W, strain hxk2, active compounds read low 1.01 | locus YGR078C, strain PAC10, active compounds read low 0.975 | locus YGR135W, strain pre9, active compounds read low 0.977 | locus YGR229C, strain SMI1, active compounds read low 0.995 and 0.994 | locus YGR252W, strain gcn5, active compounds read low 0.949 | locus YHR013C, strain ard1, active compounds read low 1.07 | locus YHR027C, strain rpn1, active compounds read low 0.998 | locus YHR030C, strain SLT2, active compounds read low 1.02 and 0.98 | locus YHR079C, strain IRE1 (second series), active compounds read low 0.985 | locus YHR079C, strain IRE1, active compounds read low 0.972 | locus YHR094C, strain hxt1, active compounds read low 0.992 | locus YHR129C, strain ARP1, active compounds read low 1.02 | locus YHR142W, strain chs7, active compounds read low 0.998 | locus YHR200W, strain rpn10, active compounds read low 0.99 | locus YIL066C, strain RNR3, active compounds read low 1.01 | locus YIL073C, strain SPO22, active compounds read low 0.957 | locus YIL125W, strain kgd1, active compounds read low 0.991 | locus YIR030C, strain dcg1, active compounds read low 0.983 | locus YJL092W, strain hpr5, active compounds read low 1 | locus YJL095W, strain BCK1 (second series), active compounds read low 1 | locus YJL095W, strain BCK1, active compounds read low 1.03 and 0.985 | locus YJL115W, strain asf1, active compounds read low 1 | locus YJL129C, strain trk1, active compounds read low 0.985 | locus YJL134W, strain LCB3, active compounds read low 1.01 | locus YJL154C, strain vps35, active compounds read low 1 | locus YJL164C, strain tpk1, active compounds read low 0.996 | locus YJL166W, strain qcr8, active compounds read low 1.01 | locus YJL168C, strain set2, active compounds read low 0.995 | locus YJL187C, strain SWE1 (second series), active compounds read low 1.01 | locus YJL187C, strain SWE1, active compounds read low 0.996 | locus YJR043C, strain POL32, active compounds read low 1.01
